Rows were chosen to be rich in hits. Some 22% of all compounds tested hit in one or more screens of this group.
LmPK inh – qHTS Assay for Inhibitors of Leishmania Mexicana Pyruvate Kinase (LmPK); 0.37% of 290,000 active; Q27686; Potency, µM (titrated, usually from 57.5 µM), for the others: at the top dose activity change, negative = inhibition, hits mostly inhibitors; purified LmPK, Kinase-Glo ATP luminescence, 1 h; note: potency is the fitted concentration of half-maximal effect; % is set by controls: 0 for no effect and ±100 for the full control effect
Target sequence (Q27686 whole entry, looked up): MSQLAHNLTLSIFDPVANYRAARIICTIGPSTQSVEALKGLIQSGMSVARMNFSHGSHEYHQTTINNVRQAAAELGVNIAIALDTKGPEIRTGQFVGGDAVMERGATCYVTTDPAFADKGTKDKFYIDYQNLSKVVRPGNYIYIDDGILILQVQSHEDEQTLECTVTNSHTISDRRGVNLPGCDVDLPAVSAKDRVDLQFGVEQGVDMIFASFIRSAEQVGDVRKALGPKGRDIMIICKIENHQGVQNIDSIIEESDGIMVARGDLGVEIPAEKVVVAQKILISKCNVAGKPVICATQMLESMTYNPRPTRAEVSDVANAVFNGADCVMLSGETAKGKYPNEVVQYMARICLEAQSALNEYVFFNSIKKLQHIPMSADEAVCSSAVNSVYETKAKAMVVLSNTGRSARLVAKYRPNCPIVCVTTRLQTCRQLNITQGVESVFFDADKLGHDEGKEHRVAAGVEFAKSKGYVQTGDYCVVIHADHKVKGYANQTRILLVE
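Purified LmPK (0.1 nM) with 0.5 mM PEP and 0.1 mM ADP in imidazole buffer pH 7.2 with MgCl2/KCl, 1 h at room temperature. ATP formed was read by luciferase luminescence and normalized to no-enzyme and uninhibited controls.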
Pf growth 96h – Primary qHTS for delayed death inhibitors of the malarial parasite plastid, 96 hour incubation; P. falciparum luciferase reporter growth, 96 h; 6.9% of 320,000 active; Potency, µM (titrated, usually from 28.7 µM), without a hit: at the highest dose activity change, negative = inhibition, usual class: inhibitors; AID 504834, 2011; note: potency is the fitted concentration of half-maximal effect; % is set by controls: 0 for no effect and ±100 for the full control effect
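P. falciparum expressing integrated firefly luciferase grown in erythrocytes (2% hematocrit, 0.05% parasitemia final) with compounds for 96 hours at 37 C, 5% CO2. Growth inhibition read as loss of luminescence after adding luciferase detection reagent.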
Cycloheximide cs – Cycloheximide Counterscreen for Small Molecule Inhibitors of Shiga Toxin; cell reporter, cycloheximide protein synthesis inhibition counterscreen; max response, %; 12% of 300,000 active; AID 2314, 2010; in the data active = max response mostly above about 13%, no sharp cut-off; inactive = mostly below about 14%; note: read at 38.3 µM for the half of the compounds with a filed dose; 0% is about no effect
Pf growth 48h – Primary qHTS for delayed death inhibitors of the malarial parasite plastid, 48 hour incubation; 5.9% of 310,000 active; Potency, µM (highest dose often 28.7 µM), for inactives: at the highest dose activity change, negative = inhibition, most hits filed as inhibitors; P. falciparum luciferase growth in erythrocytes, 48 h; AID 504832, 2011; note: potency is the fitted concentration of half-maximal effect; % is set by controls: 0 for no effect and ±100 for the full control effect
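Compounds are pin-transferred into medium, infected erythrocytes (2% hematocrit, 0.1% parasitemia final) are added, and plates sit one parasite generation at 37 C in 5% CO2. Detection reagent is then added and luminescence measured.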
Shiga inhibitor – A qHTS for Small Molecule Inhibitors of Shiga Toxin. Vero cells, Shiga toxin protein synthesis inhibition reporter. inhibition, % at 38.7 µM. 9.2% of 290,000 active. AID 2315, 2010; in the data active = inhibition mostly above about 28%, no sharp cut-off; inactive = mostly below about 43%; note: 0% is about no effect
The depositor's hits bear a star. Unless noted, calls come from the whole dose curve; as a rule, active = well fitted inhibition curve with a large enough effect; inconclusive = small, poorly fitted or top-dose-only effect, or another doubt; inactive = no such curve, though single readings can be large or run the other way.

Results for CC(C)C(C(=O)NC1CCCC1)N(CC1CCCO1)C(=O)CNS(=O)(=O)c1ccccc1 (stereo not drawn) ?
LmPK inh: 12.2%; Pf growth 96h: 4.5%; Cycloheximide cs: -6.1; Pf growth 48h: -17.4%; Shiga inhibitor: -4.5

What do the screens show for `O=C(COC(=O)COc1cccc(C(F)(F)F)c1)NC(=O)NC1CCCCC1`?
Pf growth 96h: -4.1%; Pf growth 48h: 2.4%

How did [O-]/C(=C(\C(=S)Nc1cccc2ccccc12)[n+]1ccccc1)c1ccc(Cl)s1 do in these assays?
LmPK inh: -0.7%; Pf growth 96h: inconclusive; Cycloheximide cs: -0.4; Pf growth 48h: inconclusive; Shiga inhibitor: 10.9

How did COc1cc(C(=O)Nc2ccc(S(=O)(=O)Nc3nccc(C)n3)cc2)c([N+](=O)[O-])cc1OC do in these assays?
LmPK inh: 2.5%; Pf growth 96h: inconclusive; Cycloheximide cs: -2.9; Pf growth 48h: 3.0%; Shiga inhibitor: -5.2

What do the screens show for `COc1ccc(OC)c(N(CC(=O)NCCSCc2ccco2)S(=O)(=O)c2ccccc2)c1`?
LmPK inh: -3.0%; Pf growth 96h: inconclusive; Cycloheximide cs: -4.6; Pf growth 48h: inconclusive; Shiga inhibitor: -1.1

How did Cc1nc(SCc2ccc(C#N)cc2)n[nH]1 do in these assays?
LmPK inh: -1.7%; Pf growth 96h: 13.1µM*; Cycloheximide cs: 17.7*; Pf growth 48h: 6.1%

Results for CSc1ccc(C(=O)C2CCCN(Cc3cccn3-c3cccnc3)C2)cc1 (stereo not drawn) ?
LmPK inh: 2.8%; Pf growth 96h: 11.4%; Cycloheximide cs: -1.5; Pf growth 48h: 10.4µM*; Shiga inhibitor: -6.7

Results for O=C(CCl)N=c1sccn1Cc1ccc(Cl)cc1Cl ?
LmPK inh: 9.2%; Pf growth 96h: 11.7µM*; Cycloheximide cs: 28.0*; Pf growth 48h: inconclusive; Shiga inhibitor: 17.8

Results for CC(NC(=O)C(=O)N1CCCCC1)C(c1cccs1)N1CCN(c2ccccc2)CC1 (stereo not drawn) ?
LmPK inh: 1.5%; Pf growth 96h: inconclusive; Cycloheximide cs: -1.6; Pf growth 48h: inconclusive; Shiga inhibitor: -11.8

How did O=C(CSc1ccc(-c2nc3ccccc3[nH]2)cn1)N1CCN(C(=O)c2ccco2)CC1 do in these assays?
LmPK inh: -5.4%; Pf growth 96h: 0.8%; Cycloheximide cs: 2.0; Pf growth 48h: 13.1µM*; Shiga inhibitor: 11.2

How did COc1ccc(C2/C(=C(/O)c3ccc(Br)cc3)C(=O)C(=O)N2C)cc1OC (stereo not drawn) do in these assays?
LmPK inh: -6.5%; Pf growth 96h: inconclusive; Cycloheximide cs: -1.1; Pf growth 48h: 18.5%; Shiga inhibitor: -7.3

What do the screens show for `CCOC(=O)N1CCN(C(=O)c2cn(C)c3ccc(S(=O)(=O)N(C)C4CCCCC4)cc3c2=O)CC1`?
LmPK inh: 1.0%; Pf growth 96h: inconclusive; Cycloheximide cs: 7.7; Pf growth 48h: -0.2%; Shiga inhibitor: -2.7

What do the screens show for `COc1ccccc1CN1CC(C(=O)NCCc2ccccc2Cl)CCC1=O` (stereo not drawn)?
LmPK inh: -0.1%; Pf growth 96h: 22.4%; Cycloheximide cs: 38.1*; Pf growth 48h: 0.2%; Shiga inhibitor: 59.4*

What do the screens show for `Cc1nnc(SCC(=O)Nc2cc(S(=O)(=O)N3CCCC3)ccc2Cl)n1C1CC1`?
Pf growth 96h: inconclusive; Pf growth 48h: -24.5%

How did Cc1nc2nc(-c3ccco3)nn2c(C)c1Cl do in these assays?
LmPK inh: -13.8%; Cycloheximide cs: 13.9*; Pf growth 48h: 54.1%; Shiga inhibitor: 7.9

Results for CC(C)Oc1ccc(C(=O)Nc2c3c(nn2-c2ccccc2)CS(=O)(=O)C3)cc1 ?
LmPK inh: 0.2%; Pf growth 96h: -36.3%; Cycloheximide cs: -4.6; Pf growth 48h: inconclusive; Shiga inhibitor: -4.3

What do the screens show for `Cc1nnc(SCC(=O)Nc2cccc(Br)c2)s1`?
Pf growth 96h: inconclusive; Pf growth 48h: -23.1%

How did CC(=O)Nc1nnc(COc2ccccc2)s1 do in these assays?
LmPK inh: -2.1%; Pf growth 96h: -2.7%; Cycloheximide cs: 21.4*; Pf growth 48h: 43.6%; Shiga inhibitor: 55.2*

What do the screens show for `O=C(OC(C(=O)NCc1ccc2c(c1)OCO2)c1ccncc1)c1ccc(Cl)nc1` (stereo not drawn)?
LmPK inh: -7.1%; Pf growth 96h: -1.9%; Cycloheximide cs: 6.5; Pf growth 48h: 27.9%; Shiga inhibitor: -6.6

What do the screens show for `COc1ccc(S(=O)(=O)N2CCOCC2)cc1NC(=O)c1ccc(-n2nc(C)cc2C)cc1`?
LmPK inh: 3.1%; Pf growth 96h: inconclusive; Cycloheximide cs: -4.5; Pf growth 48h: 10.4µM*; Shiga inhibitor: -7.3

What do the screens show for `Cc1cc(C(=O)CSc2ncccn2)c(C)n1Cc1ccco1`?
LmPK inh: 0.1%; Pf growth 96h: 34.4%; Cycloheximide cs: 45.6*; Pf growth 48h: 343.4%; Shiga inhibitor: 78.5*
